# Assay results: ChEMBL document CHEMBL3988442, “University of Dundee, Small-Polar-MMV Screening Library” (2021)
# Hit rate of the full screen: of about 66,000 compounds, about 960 (1.5%) showed an effect of 50% or more. The list comes from a sample in which strong results are over-represented; it also holds similar structures and randomly drawn compounds.
# Test system: Trypanosoma brucei
# Test: Trypanosoma brucei 72 hour study
# Assay type: functional, organism-based
# Set-up: scale not given: in the data most compounds retested in dose-response had high values
structure (smiles),measurement,setting,value
Cc1nc(-c2cc(C(=O)NCCN3CCOCC3)c3ccccn23)cs1.O=C(O)C(F)(F)F,Percent Effect,"30 µM, 30.03 µM",-1.462%
O=C(Nc1cccc(CN2CCOC2=O)c1)N1CCCC1,Percent Effect,"30 µM, 30.03 µM",-2.123%
COc1cc(CNC(C)c2ccc(F)c(F)c2)cc2c1OCCO2.O=C(O)C(=O)O (stereo not drawn),Percent Effect,"30.3 µM, […]",100.7%
O=C(O)C(F)(F)F.c1cncc(N2CCC3(CCCN(c4ccncc4)C3)CC2)c1,Percent Effect,"30.3 µM, […]",-3.759%
Cc1ccc2c(c1)nc1n2[C@@H](CNC(=O)c2cncnc2)COC1,Percent Effect,"30.3 µM, […]",-3.868%
CC(C)Cc1ncc2c(n1)CN(c1nccc(NC(C)C)n1)C2,Percent Effect,"30 µM, 30.03 µM",89.54%
O=C(C[C@@H]1COC[C@H]2CN(C(=O)c3cccnc3)C[C@@H]12)N1CCCC1.O=C(O)C(F)(F)F,Percent Effect,"30 µM, 30.03 µM",-25.13%
Cl.Cn1ncc2c1CCCC2NCc1cccc(F)c1 (stereo not drawn),Percent Effect,"30.3 µM, […]",-9.663%
Cl.Clc1ccc(-c2ccc(C3CNCCO3)nc2)cc1 (stereo not drawn),Percent Effect,"30.3 µM, […]",98.64%
O=C(Nc1ccccn1)NC1CCN(c2ccccc2OC(F)F)C1 (stereo not drawn),Percent Effect,"30 µM, 30.03 µM",-33.53%
NC(=O)CNC(=O)c1ccc(CNCc2ccc(F)cc2F)cc1,Percent Effect,"30 µM, 30.03 µM",-29.88%
CCc1[nH]c2c(CNc3nccc(N)n3)cc(F)cc2c1C,Percent Effect,"30 µM, 30.03 µM",24.46%
Cc1cc2occ(CC(=O)N3CCC4(CCCN(C)C4=O)C3)c2cc1Cl (stereo not drawn),Percent Effect,"30.3 µM, […]",2.516%
COc1cccc(-c2noc(-c3ccc(NCC4CC4)nc3)n2)c1OC,Percent Effect,"30 µM, 30.03 µM",64.24%
COc1cc(-c2nc3c([nH]2)CCCNC3=O)cc(OC)c1OC,Percent Effect,"30 µM, 30.03 µM",-56.65%
C/N=C1\c2cc3cc(OC)ccc3n2CCN1C.Cl,Percent Effect,"30 µM, 30.03 µM",-36.23%
Cc1ccc(C(=O)NCc2ccnc(C3CCCOC3)n2)s1 (stereo not drawn),Percent Effect,"30.3 µM, […]",49.43%
Cc1nc[nH]c1CN1CCN(C(=O)CCC(F)(F)F)[C@H]2CS(=O)(=O)C[C@H]21,Percent Effect,"30 µM, 30.03 µM",50.6%
Cc1cc(NC2CCc3ncnn3C2)n2ncnc2n1 (stereo not drawn),Percent Effect,"30 µM, 30.03 µM",-36.85%
Cc1ccc(C2COCCN2C(=O)c2ccc(N(C)C)cc2)o1 (stereo not drawn),Percent Effect,"30 µM, 30.03 µM",5.525%
O=C(c1ccncc1)N1CCC(Oc2cccc(C(F)(F)F)c2)CC1,Percent Effect,"30.3 µM, […]",37.18%
CCn1ccnc1CN1CCCC1C(=O)Nc1nccs1 (stereo not drawn),Percent Effect,"30.3 µM, […]",4.608%
Cc1nnsc1C(=O)NCc1nn(C)c2c1CCCC2,Percent Effect,"30 µM, 30.03 µM",10.26%
CCCc1cc(C(=O)N2CC(c3ccncc3)C2)ccn1,Percent Effect,"30.3 µM, […]",-10.84%
Cc1ccc(CN2CC[C@H]3C[C@H](C(=O)N(C)C)O[C@H]3C2)cc1.O=C(O)C(F)(F)F,Percent Effect,"30 µM, 30.03 µM",45.02%
Cc1cccc(CN2Cc3ncn(C)c3C(COCC(=O)N(C)C)C2)n1.O=C(O)C(F)(F)F.O=C(O)C(F)(F)F.O=C(O)C(F)(F)F (stereo not drawn),Percent Effect,"30.3 µM, […]",-54.51%
Cc1ccc(N2CCc3c(CN(C)Cc4ccco4)cncc3C2)nn1.Cl.Cl,Percent Effect,"30.3 µM, […]",-4.486%
CCN1CCC(NC(=O)CN2CCc3c(ncn3C3CC3)C2)CC1,Percent Effect,10 µM,-42.18%
Cc1cnc(C(=O)N2CCC3(CCN(Cc4ccccn4)C3=O)C2)cn1.O=C(O)C(F)(F)F (stereo not drawn),Percent Effect,"30 µM, 30.03 µM",-17.07%
Cc1ccccc1-n1cc(-c2ccnc(N3CCCC(CN)C3)n2)cn1 (stereo not drawn),Percent Effect,"30.3 µM, […]",46.15%
Cc1ccccc1-n1cc(-c2ccnc(N3CCCC(O)C3)n2)cn1 (stereo not drawn),Percent Effect,"30.3 µM, […]",12.09%
COC[C@H]1CCCN1c1nccc(-c2cnn(-c3ccccc3C)c2)n1,Percent Effect,"30.3 µM, […]",99.85%
Cl.c1cc(CNCc2ccc(-n3cncn3)nc2)cc(OC2CCCC2)c1,Percent Effect,"30.3 µM, […]",-105%
Cc1ccc(C(=O)N2CCN(c3ccnc4ccsc34)CC2)o1,Percent Effect,"30.3 µM, […]",99.86%
O=C(c1cnccn1)N1CCN(c2ccnc3ccsc23)CC1,Percent Effect,"30.3 µM, […]",-26.37%
O=C(N1CCOCC1)N1CCN(c2ccnc3ccsc23)CC1,Percent Effect,"30.3 µM, […]",-32.02%
CN(C)Cc1nn(C)c2c1CN(C(=O)c1cccc(C#N)c1)C2,Percent Effect,"30.3 µM, […]",-11.38%
Cc1cc(C)cc(CNc2ccc(C(=O)NC(C)CO)cc2)c1 (stereo not drawn),Percent Effect,"30.3 µM, […]",34.18%
CC(CO)NC(=O)c1ccc(NCc2ccccc2)cc1 (stereo not drawn),Percent Effect,"30.3 µM, […]",11.13%
CC(CO)NC(=O)c1ccc(NCc2ccc(F)c(F)c2)cc1 (stereo not drawn),Percent Effect,"30.3 µM, […]",74.6%
CCn1cc(N2Cc3nc(N4CCC(O)CC4)ncc3C2=O)cn1,Percent Effect,"30.3 µM, […]",-24.87%
O=C(Nc1cnn(CC(=O)N2CCCCO2)c1)c1ccccn1,Percent Effect,"30 µM, 30.03 µM",-63.86%
O=C(Nc1cnn(CC(=O)N2CCCO2)c1)c1ccccc1,Percent Effect,"30 µM, 30.03 µM",-24.18%
O=C(Nc1cnn(CC(=O)N2CCCCO2)c1)c1ccsc1,Percent Effect,"30 µM, 30.03 µM",102%
Cc1ccc(C(=O)N(C)Cc2cc(Br)cs2)cn1,Percent Effect,"30 µM, 30.03 µM",-13.9%
Clc1ccc2cccnc2c1CN1CCCC(Cn2cncn2)C1 (stereo not drawn),Percent Effect,"30 µM, 30.03 µM",98.3%
Clc1ccc2cccnc2c1CN1CCCC1Cn1cncn1 (stereo not drawn),Percent Effect,"30 µM, 30.03 µM",3.447%
c1ccc(-c2nc(CN3CCCC(Cn4cncn4)C3)cs2)cc1 (stereo not drawn),Percent Effect,"30.3 µM, […]",51.63%
